# From PubChem BioAssay AID1159580 (chemical genetic matrix, 2015)
# Out of some 5,500 compounds screened, about 2,000 (36%) were called active. Another 18% or so got no clear call; they are omitted. This is one part of the list. A number with no mark means an inactive call. No stated cut-off is given here; in the data, active means normalized growth mostly below about 0.91 (no sharp cut-off); inconclusive means no clear call, values can overlap the other calls; inactive means mostly above about 0.92.
# Assay: chemical genetic growth profiling, strain panel (AID 1159580);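 further: tested at 20 µM; growth read once vehicle control cultures reached saturation at 30 °C; 1 = growth at the plate median or of vehicle wells; lower values mean less growth of the strain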
# Details: S. cerevisiae deletion strains, growth OD
structure (smiles),measurement,setting,value
O=C(c1ccccc1)c1cc2c(cc1Br)OCCO2,normalized growth,"locus YAL013W, strain DEP1, active compounds read low",0.908 (active)
same,normalized growth,"locus YBR229C, strain ROT2, active compounds read low",0.953
same,normalized growth,"locus YDL101C, strain DUN1, active compounds read low",0.897 (active)
same,normalized growth,"locus YDL134C, strain PPH21, active compounds read low",0.942
same,normalized growth,"locus YDR150W, strain NUM1, active compounds read low",0.927
same,normalized growth,"locus YEL061C, strain CIN8, active compounds read low",0.904 (active)
same,normalized growth,"locus YGR078C, strain PAC10, active compounds read low",0.922 (active)
same,normalized growth,"locus YHR030C, strain SLT2, active compounds read low",0.304 (active)
same,normalized growth,"locus YHR087W, strain rtc3, active compounds read low",0.989
same,normalized growth,"locus YJR043C, strain POL32, active compounds read low",0.906 (active)
same,normalized growth,"locus YJR075W, strain HOC1, active compounds read low",0.93
same,normalized growth,"locus YKL190W, strain CNB1, active compounds read low",0.845 (active)
same,normalized growth,"locus YLR039C, strain RIC1, active compounds read low",0.486 (active)
same,normalized growth,"locus YLR058C, strain SHM2 (second series), active compounds read low",0.956
same,normalized growth,"locus YLR085C, strain ARP6, active compounds read low",0.419 (active)
same,normalized growth,"locus YLR262C, strain YPT6, active compounds read low",0.524 (active)
same,normalized growth,"locus YML094W, strain GIM5, active compounds read low",0.852 (active)
same,normalized growth,"locus YMR219W, strain ESC1, active compounds read low",0.952
same,normalized growth,"locus YMR263W, strain SAP30, active compounds read low",0.921
same,normalized growth,"locus YNL153C, strain GIM3, active compounds read low",0.91 (active)
same,normalized growth,"locus YNL298W, strain CLA4 (second series), active compounds read low",0.7 (active)
same,normalized growth,"locus YNL322C, strain KRE1, active compounds read low",0.955
same,normalized growth,"locus YNR030W, strain Alg12, active compounds read low",0.811 (active)
same,normalized growth,"locus YPL055C, strain LGE1, active compounds read low",0.845
same,normalized growth,"locus YPL241C, strain CIN2, active compounds read low",0.823 (active)
same,normalized growth,"locus YPR135W, strain CTF4, active compounds read low",0.445 (active)
